Results on nine compounds are retold here after PubChem BioAssay (EPA / NIEHS).

The structures appear in SMILES notation. Values joined by “and” are separate entries in the source; they are usually repeats but may differ in a detail not shown here. Equal entries are not always repeated. Results filed as inconclusive are left out. A structure can be active in one record and inactive in another. Active and inactive are the calls of the source. How the source made its calls, unless noted: active means hit-call score of the fitted dose curve at least 0.9, where 1 is the maximum; inactive means score below 0.9.

The target in assay [1] is Nuclear respiratory factor 1 (Homo sapiens) (UniProt Q16656). The experiment in a line: ATG_NRF1_CIS: Attagene CIS-FACTORIAL HepG2 Assay for human Nuclear Respiratory Factor 1 (NRF1) Orphan Gene (AID 2282987). To be noted: HepG2 NRF1 cis-element reporter, Attagene multiplex; actives raise or lower the signal. An outline of the steps:
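HepG2 cells transiently transfected with multiple reporter transcription units under cis-regulatory promoter control, so endogenous transcription-factor activity is read. After 24 h compound exposure, reporter mRNA quantified by RT-PCR, fluorescent labelling, HpaI digestion and capillary electrophoresis; bidirectional fitting versus DMSO.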

Assay [2] deals with Myc proto-oncogene protein (Homo sapiens) (UniProt P01106). Briefly: ATG_Myc_CIS: Attagene CIS-FACTORIAL HepG2 Assay for human Myelocytomatosis (Myc) Proto-Oncogene Transcription Factor (AID 2282990). To be noted: HepG2, Attagene cis-reporter transcription factor activity; actives raise or lower the signal. An outline of the steps: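 Transiently transfected HepG2 cells bearing cis-promoter reporter units for endogenous transcription factors; 24 h exposure. Reporter mRNA measured by RT-PCR, 6-FAM primer extension, HpaI cut and capillary electrophoresis; bidirectional fit relative to DMSO.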
Myc proto-oncogene protein (Homo sapiens), sequence (P01106 whole entry, looked up): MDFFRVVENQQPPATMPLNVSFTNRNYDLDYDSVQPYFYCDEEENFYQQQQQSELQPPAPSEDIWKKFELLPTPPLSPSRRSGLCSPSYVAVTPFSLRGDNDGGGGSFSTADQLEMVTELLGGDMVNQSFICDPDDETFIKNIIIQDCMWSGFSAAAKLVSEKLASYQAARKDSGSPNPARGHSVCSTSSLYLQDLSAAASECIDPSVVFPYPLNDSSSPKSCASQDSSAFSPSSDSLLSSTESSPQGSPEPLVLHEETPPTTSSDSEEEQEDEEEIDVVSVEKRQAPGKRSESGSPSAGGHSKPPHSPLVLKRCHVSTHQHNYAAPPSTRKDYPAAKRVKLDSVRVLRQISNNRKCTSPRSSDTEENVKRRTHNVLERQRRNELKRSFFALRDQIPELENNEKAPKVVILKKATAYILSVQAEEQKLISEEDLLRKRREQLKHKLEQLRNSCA

A short description of assay [3]: ATG_NF_kB_CIS: Attagene CIS-FACTORIAL HepG2 Assay for human Nuclear Factor Kappa B (NF-kB) (AID 2282991). To be noted: HepG2 Attagene cis-factorial NF-kB reporter mRNA; actives raise or lower the signal. An outline of the steps:
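HepG2 cells transiently transfected with multiplexed cis-element reporter units measuring endogenous transcription factor activity; reporter mRNA read 24 h after dosing by RT-PCR, fluorescent labelling, HpaI digestion and capillary electrophoresis. Bidirectional fit against DMSO baseline.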

Assay [4] in a line: ATG_NRF2_ARE_CIS: Attagene CIS-FACTORIAL HepG2 Assay for human Nuclear Factor Erythroid 2 Related Factor 2 (NFR2) response to Antioxidant Response Elements (ARE) (AID 2282992).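 On AC50: reporter mRNA level measured by RT-PCR and capillary electrophoresis fluorescence.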 Particulars: HepG2 Attagene ARE/NRF2 reporter, transcription factor activity; actives raise or lower the signal. An outline of the steps: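 Transient MRTU transfection of HepG2; 24 h compound exposure; TriZol RNA, RT with oligo(dT), PCR, 6-FAM primer extension, HpaI cut, CE. Bidirectional fit vs DMSO.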

The nature of assay [5]: ATG_Oct_MLP_CIS: Attagene CIS-FACTORIAL HepG2 Assay for human Octamer-Binding Transcription Factor (Oct) (AID 2282993). To be noted: HepG2 Attagene cis-factorial Oct reporter, mRNA; actives raise or lower the signal. An outline of the steps: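 Transfected HepG2 cells, 24 h treatment. Reporter mRNA quantified by RT-PCR–capillary electrophoresis; bidirectional fitting against DMSO.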

Assay [6] addresses Cellular tumor antigen p53 (Homo sapiens) (UniProt P04637). The experiment in a line: ATG_p53_CIS: Attagene CIS-FACTORIAL HepG2 Assay for human p53 Transcription Factor (AID 2282994). Particulars: HepG2 p53 cis-element reporter, Attagene mRNA; actives raise or lower the signal. An outline of the steps: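 HepG2, transient MRTU transfection (cis promoter elements, endogenous TFs); 24 h dosing; RNA isolation, RT-PCR, 6-FAM primer extension, HpaI digest, CE fluorescence; bidirectional fit vs DMSO.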

Assay [7] can be described thus: BSK_3C_TissueFactor: BioMAP Diversity Plus: 3C Assay for Tissue Factor Biomarker Activity (AID 2282997). To be noted: BioMAP 3C HUVEC, tissue factor biomarker readout; actives raise or lower the signal. An outline of the steps: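 Values derive from bidirectional curve fitting against DMSO of Tissue Factor ELISA signals, taken 24 h after dosing primary human umbilical vein endothelial cells.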

The nature of assay [8]: BSK_3C_uPAR: BioMAP Diversity Plus: 3C Assay for Urokinase-type plasminogen activator receptor (uPAR) Biomarker Activity (AID 2282998). Particulars: BioMAP 3C HUVEC, uPAR biomarker ELISA; actives raise or lower the signal. The gist of the method: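 Readout: ELISA for surface uPAR. System: human umbilical vein endothelial primary cells, 24 h after chemical exposure. Analysis: bidirectional fit, DMSO baseline.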

The nature of assay [9]: BSK_4H_Eotaxin3: BioMAP Diversity Plus: 4H Assay for Eotaxin 3 Biomarker Activity (AID 2283000).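 Further: CCL26 protein level quantified by ELISA in parallel with SRB cytotoxicity check.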 To be noted: primary human endothelial cells (HUVEC); actives raise or lower the signal. An outline of the steps:
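Endothelial primary cells (human umbilical vein) exposed to compound for 24 h. ELISA detection of Eotaxin-3.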

Read-out in assay [10]: Intercellular Adhesion Molecule 1 (ICAM1), ICAM1 (gene 3383)
The experiment in a line: BSK_3C_ICAM1: BioMAP Diversity Plus: 3C Assay for Intercellular Adhesion Molecule 1 (ICAM1) Biomarker Activity (AID 2283003). To be noted: primary human endothelial cells (HUVEC); actives raise or lower the signal. The gist of the method:
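Primary human umbilical vein endothelial cells in the BioMAP 3C system were exposed to chemicals for 24 h, then ICAM-1 was quantified by ELISA. Activity was fitted bidirectionally against the DMSO negative control baseline.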

For assay [11], the target named is human Retinoic Acid Receptor beta (RARb), RARB (gene 5915) (UniProt P10826). The experiment in a line: ATG_RARb_TRANS: Attagene TRANS-FACTORIAL HepG2 Assay for human Retinoic Acid Receptor beta (AID 2283004; active means hit-call score of the fitted dose curve at least 0.9, where 1 is the maximum). An outline of the steps:
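HepG2, transient MRTU transfection, NR–Gal4 chimera, 24 h treatment; RT-PCR plus CE fluorescence detection of reporter mRNA; gain of signal vs DMSO.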

Assay [12] in a line: BSK_3C_Proliferation: Cell Proliferation Assessment in the BioMAP Diversity Plus: 3C Assay (AID 2283006).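 On AC50: potency may reflect either rise or fall in cell number versus DMSO.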 Particulars: primary human endothelial cells (HUVEC). The gist of the method: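 Human umbilical vein endothelial cells were grown sub-confluent and exposed to chemical for 48 h, then fixed with 10% TCA and stained with 0.1% sulforhodamine B; absorbance at 560 nm gave relative cell number, fitted bidirectionally against DMSO baseline.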

The target in assay [13] is Peroxisome proliferator-activated receptor gamma (Homo sapiens) (UniProt P37231). The experiment in a line: ATG_PPARg_TRANS: Attagene TRANS-FACTORIAL HepG2 Assay for human Peroxisome Proliferator-activated Receptor-gamma (PPARg) (AID 2283007; active means hit-call score of the fitted dose curve at least 0.9, where 1 is the maximum). An outline of the steps: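 HepG2 cells transiently transfected with multiplexed GAL4-UAS reporter units and exogenous chimeric NR-Gal4 proteins; reporter mRNA quantified after 24 h compound exposure by RT-PCR, fluorescent labelling, HpaI digestion and capillary electrophoresis; gain-of-signal fitted versus DMSO baseline.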
Peroxisome proliferator-activated receptor gamma (Homo sapiens), sequence (P37231 whole entry, looked up, the tested form may be a part): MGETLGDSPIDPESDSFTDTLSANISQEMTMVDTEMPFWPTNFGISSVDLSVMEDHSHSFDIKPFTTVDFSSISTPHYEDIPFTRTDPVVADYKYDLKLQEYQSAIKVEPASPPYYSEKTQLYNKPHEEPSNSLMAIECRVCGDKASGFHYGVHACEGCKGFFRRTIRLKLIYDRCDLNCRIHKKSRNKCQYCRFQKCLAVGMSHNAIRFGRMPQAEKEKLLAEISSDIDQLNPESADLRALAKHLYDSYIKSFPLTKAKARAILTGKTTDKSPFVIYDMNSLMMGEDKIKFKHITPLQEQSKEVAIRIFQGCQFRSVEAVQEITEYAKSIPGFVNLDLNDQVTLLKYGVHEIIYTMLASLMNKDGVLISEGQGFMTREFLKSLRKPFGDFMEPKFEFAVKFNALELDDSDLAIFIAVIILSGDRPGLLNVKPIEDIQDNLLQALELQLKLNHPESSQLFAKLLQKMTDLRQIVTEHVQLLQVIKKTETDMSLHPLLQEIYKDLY

The target of assay [14] is Nuclear receptor subfamily 1 group I member 2 (Homo sapiens) (UniProt O75469). The experiment in a line: ATG_PXR_TRANS: Attagene TRANS-FACTORIAL HepG2 Assay for human Pregnane X Receptor (PXR) (AID 2283008; active means hit-call score of the fitted dose curve at least 0.9, where 1 is the maximum). The gist of the method: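 Read-out is fluorescence of labelled reporter cDNA fragments separated by capillary electrophoresis after RT-PCR and HpaI digestion. Source: HepG2 cells carrying PXR-GAL4/UAS reporter constructs, treated 24 h; activity fitted upward relative to DMSO.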
Nuclear receptor subfamily 1 group I member 2 (Homo sapiens), sequence (O75469 whole entry, looked up, the tested form may be a part): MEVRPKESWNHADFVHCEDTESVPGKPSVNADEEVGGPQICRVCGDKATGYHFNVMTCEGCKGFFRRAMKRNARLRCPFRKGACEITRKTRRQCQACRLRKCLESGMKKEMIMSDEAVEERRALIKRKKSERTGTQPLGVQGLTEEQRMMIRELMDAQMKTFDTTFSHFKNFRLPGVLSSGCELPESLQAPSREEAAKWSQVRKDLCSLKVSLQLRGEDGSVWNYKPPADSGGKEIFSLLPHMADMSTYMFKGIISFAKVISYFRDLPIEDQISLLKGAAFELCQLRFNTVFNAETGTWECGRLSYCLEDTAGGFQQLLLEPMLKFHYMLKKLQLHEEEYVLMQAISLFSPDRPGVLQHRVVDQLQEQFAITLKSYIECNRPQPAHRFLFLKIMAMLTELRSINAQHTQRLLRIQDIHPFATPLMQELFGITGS

Assay [15] has as its target human Peroxisome Proliferator-activated Receptor delta (PPARd), PPARD (gene 5467) (UniProt Q03181). Briefly: ATG_PPARd_TRANS: Attagene TRANS-FACTORIAL HepG2 Assay for human Peroxisome Proliferator-activated Receptor delta (PPARd) (AID 2283002; active means hit-call score of the fitted dose curve at least 0.9, where 1 is the maximum). The gist of the method: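 HepG2 cells transiently transfected with GAL4-UAS multiplexed reporter units driven by exogenous chimeric NR-GAL4 proteins; 24 h compound exposure. Reporter mRNA measured by RT-PCR, 6-FAM primer extension, HpaI digestion and capillary electrophoresis; gain of signal fitted relative to DMSO.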

Assay [16] deals with human Retinoic Acid Receptor gamma (RARg), RARG (gene 5916) (UniProt P13631). The experiment in a line: ATG_RARg_TRANS: Attagene TRANS-FACTORIAL HepG2 Assay for human Retinoic Acid Receptor gamma (RARg) (AID 2283009; active means hit-call score of the fitted dose curve at least 0.9, where 1 is the maximum). An outline of the steps: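 HepG2 cells transiently transfected with multiplexed reporter units expressing chimeric RARg-GAL4 and GAL4-UAS-driven reporters; 24 h compound exposure. Reporter mRNA quantified by RT-PCR with fluorescent labelling and capillary electrophoresis; gain-of-signal fitted relative to DMSO baseline.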
human Retinoic Acid Receptor gamma (RARg), RARG (gene 5916), sequence (P13631 whole entry, looked up, the tested form may be a part): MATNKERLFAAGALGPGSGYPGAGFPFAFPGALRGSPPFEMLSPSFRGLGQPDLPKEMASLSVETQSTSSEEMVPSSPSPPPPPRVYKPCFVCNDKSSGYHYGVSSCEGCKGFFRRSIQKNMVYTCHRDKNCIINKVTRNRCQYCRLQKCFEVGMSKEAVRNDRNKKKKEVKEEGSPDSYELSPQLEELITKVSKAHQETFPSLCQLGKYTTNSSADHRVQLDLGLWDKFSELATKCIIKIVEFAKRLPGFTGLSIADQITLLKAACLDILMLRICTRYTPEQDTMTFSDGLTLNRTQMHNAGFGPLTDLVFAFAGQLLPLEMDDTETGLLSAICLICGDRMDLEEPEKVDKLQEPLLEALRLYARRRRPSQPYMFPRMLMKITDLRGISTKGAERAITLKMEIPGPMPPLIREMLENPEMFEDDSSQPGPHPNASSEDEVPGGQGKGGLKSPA

Assay [17] is described as follows: BSK_3C_VCAM1: BioMAP Diversity Plus: 3C Assay for Vascular cell adhesion molecule 1 (VCAM1) Biomarker Activity (AID 2282999). Particulars: BioMAP 3C HUVEC, VCAM1 ELISA, cytokine-stimulated; actives raise or lower the signal. An outline of the steps:
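Human umbilical vein endothelial cells (3C system), biomarker read by ELISA 24 h after dosing; bidirectional fit against DMSO baseline. Cytotoxicity tracked by SRB total-protein staining in parallel cultures at biomarker time.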

Assay [18] concerns the target human Peroxisome Proliferator-activated Receptor alpha (PPARa), PPARA (gene 5465) (UniProt Q07869). Briefly: ATG_PPARa_TRANS: Attagene TRANS-FACTORIAL HepG2 Assay for human Peroxisome Proliferator-activated Receptor alpha (PPARa) (AID 2283001; active means hit-call score of the fitted dose curve at least 0.9, where 1 is the maximum). The gist of the method:
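Measures transcriptional activity of an exogenous chimeric PPARa-Gal4 protein in transiently transfected HepG2 cells after 24 h dosing. Reporter mRNA quantified via RT-PCR and capillary electrophoresis; DMSO served as negative control.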

Assay [19] in a line: ATG_NFI_CIS: Attagene CIS-FACTORIAL HepG2 Assay for human Nuclear Factor I (NFI) (AID 2282989). Particulars: HepG2 cis-regulatory reporter, NFI response element transcription; actives raise or lower the signal. An outline of the steps:
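Reporter transcription driven by endogenous transcription factors in HepG2 cells; 24 h treatment. Quantitation by labelled RT-PCR fragments on capillary electrophoresis, gain- or loss-of-signal relative to DMSO.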

Assay [20] addresses Retinoic acid receptor alpha (Homo sapiens) (UniProt P10276). Briefly: ATG_RARa_TRANS: Attagene TRANS-FACTORIAL HepG2 Assay for human Retinoic Acid Receptor alpha (RARa) (AID 2283005; active means hit-call score of the fitted dose curve at least 0.9, where 1 is the maximum). The gist of the method:
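HepG2 transiently transfected with multiplex GAL4-UAS reporter units including a human RARa–GAL4 chimera; 24 h compound exposure. Reporter mRNA quantified by RT-PCR, 6-FAM labeling and capillary electrophoresis; gain of signal versus DMSO.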

human Peroxisome Proliferator-activated Receptor alpha (PPARa), PPARA (gene 5465), sequence (Q07869 whole entry, looked up, the tested form may be a part): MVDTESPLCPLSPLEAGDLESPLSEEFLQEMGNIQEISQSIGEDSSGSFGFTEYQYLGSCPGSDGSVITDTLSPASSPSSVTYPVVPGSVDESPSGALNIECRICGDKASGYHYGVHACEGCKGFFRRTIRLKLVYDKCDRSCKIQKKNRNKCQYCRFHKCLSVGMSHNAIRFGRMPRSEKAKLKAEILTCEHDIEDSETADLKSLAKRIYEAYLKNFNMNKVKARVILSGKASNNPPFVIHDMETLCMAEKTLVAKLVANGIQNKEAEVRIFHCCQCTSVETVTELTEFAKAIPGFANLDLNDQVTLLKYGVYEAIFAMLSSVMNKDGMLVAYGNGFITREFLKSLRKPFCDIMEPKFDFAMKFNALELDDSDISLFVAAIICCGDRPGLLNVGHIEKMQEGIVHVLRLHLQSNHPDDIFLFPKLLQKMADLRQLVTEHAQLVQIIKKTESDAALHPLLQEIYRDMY
Cellular tumor antigen p53 (Homo sapiens), sequence (P04637 whole entry, looked up): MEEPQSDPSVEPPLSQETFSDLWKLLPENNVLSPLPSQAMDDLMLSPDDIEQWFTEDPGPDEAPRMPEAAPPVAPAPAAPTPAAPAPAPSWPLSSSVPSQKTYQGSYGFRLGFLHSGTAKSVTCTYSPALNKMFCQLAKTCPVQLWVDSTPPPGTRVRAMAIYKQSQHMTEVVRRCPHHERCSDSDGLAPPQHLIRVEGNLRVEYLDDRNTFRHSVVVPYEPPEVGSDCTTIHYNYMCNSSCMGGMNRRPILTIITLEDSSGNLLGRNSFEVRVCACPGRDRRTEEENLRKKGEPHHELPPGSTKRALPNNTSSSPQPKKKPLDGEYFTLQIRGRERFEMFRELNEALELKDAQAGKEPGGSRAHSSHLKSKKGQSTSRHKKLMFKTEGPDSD
Nuclear respiratory factor 1 (Homo sapiens), sequence (Q16656 whole entry, looked up): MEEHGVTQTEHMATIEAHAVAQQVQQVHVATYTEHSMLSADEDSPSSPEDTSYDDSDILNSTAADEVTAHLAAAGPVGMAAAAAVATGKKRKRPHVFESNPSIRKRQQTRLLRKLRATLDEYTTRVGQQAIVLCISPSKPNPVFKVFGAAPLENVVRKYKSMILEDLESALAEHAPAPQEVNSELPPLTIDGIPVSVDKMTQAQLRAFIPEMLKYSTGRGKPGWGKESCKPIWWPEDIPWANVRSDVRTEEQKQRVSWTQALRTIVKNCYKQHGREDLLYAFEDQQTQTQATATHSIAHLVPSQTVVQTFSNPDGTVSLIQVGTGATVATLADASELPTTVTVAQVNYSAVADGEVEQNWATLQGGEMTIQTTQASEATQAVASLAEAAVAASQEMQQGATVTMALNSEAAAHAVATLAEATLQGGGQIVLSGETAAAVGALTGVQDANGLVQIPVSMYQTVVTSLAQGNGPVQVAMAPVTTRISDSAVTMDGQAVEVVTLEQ
human Peroxisome Proliferator-activated Receptor delta (PPARd), PPARD (gene 5467), sequence (Q03181 whole entry, looked up, the tested form may be a part): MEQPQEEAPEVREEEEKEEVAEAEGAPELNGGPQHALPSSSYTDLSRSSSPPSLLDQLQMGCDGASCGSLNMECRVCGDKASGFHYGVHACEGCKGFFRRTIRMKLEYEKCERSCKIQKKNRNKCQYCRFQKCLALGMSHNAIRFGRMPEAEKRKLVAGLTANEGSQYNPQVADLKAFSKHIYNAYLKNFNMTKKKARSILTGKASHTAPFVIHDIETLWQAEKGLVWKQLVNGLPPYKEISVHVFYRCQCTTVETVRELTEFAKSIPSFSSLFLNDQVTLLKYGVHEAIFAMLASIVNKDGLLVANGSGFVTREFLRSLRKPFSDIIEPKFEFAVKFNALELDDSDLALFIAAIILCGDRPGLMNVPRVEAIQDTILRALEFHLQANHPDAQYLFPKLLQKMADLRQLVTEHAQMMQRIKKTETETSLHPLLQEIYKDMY
Retinoic acid receptor alpha (Homo sapiens), sequence (P10276 whole entry, looked up, the tested form may be a part): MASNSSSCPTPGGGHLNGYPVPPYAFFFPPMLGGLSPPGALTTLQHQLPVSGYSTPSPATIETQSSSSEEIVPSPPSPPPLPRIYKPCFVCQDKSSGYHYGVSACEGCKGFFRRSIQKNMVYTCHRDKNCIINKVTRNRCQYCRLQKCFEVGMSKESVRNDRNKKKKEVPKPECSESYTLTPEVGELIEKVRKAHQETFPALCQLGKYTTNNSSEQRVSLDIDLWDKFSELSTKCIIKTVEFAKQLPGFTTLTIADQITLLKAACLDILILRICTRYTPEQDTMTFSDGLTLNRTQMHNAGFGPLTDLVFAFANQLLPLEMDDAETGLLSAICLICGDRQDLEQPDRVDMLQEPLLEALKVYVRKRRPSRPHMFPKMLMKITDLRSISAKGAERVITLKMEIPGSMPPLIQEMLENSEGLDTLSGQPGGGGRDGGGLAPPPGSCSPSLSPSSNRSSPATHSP
human Retinoic Acid Receptor beta (RARb), RARB (gene 5915), sequence (P10826 whole entry, looked up, the tested form may be a part): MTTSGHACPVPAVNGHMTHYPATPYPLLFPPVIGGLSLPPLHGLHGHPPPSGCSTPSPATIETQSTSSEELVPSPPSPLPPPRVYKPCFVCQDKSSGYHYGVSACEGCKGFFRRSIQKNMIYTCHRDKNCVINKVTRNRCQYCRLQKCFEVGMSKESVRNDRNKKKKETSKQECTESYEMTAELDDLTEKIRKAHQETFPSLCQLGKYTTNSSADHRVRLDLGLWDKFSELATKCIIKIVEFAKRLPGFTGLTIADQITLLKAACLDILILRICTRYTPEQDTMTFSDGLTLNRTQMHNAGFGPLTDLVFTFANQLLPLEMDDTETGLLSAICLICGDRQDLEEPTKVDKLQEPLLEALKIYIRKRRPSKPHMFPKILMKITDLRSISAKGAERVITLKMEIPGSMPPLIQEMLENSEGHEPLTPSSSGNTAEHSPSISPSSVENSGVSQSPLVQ

Regarding `NC(=O)C(F)(F)C(F)(F)C(F)(F)C(F)(F)F`, the compound was called inactive in assay [1], in [2], in [3], in assay [4], in assay [5] and in assay [6]. Also, the result in [7], in assay [8], in assay [9], in assay [10], in assay [11] and in assay [12] was inactive. Further, the compound was called inactive in assay [13] and in [14].
For the compound `C(=C(c1ccccc1)c1ccccc1)c1ccccc1`, the call in [1], in assay [2], in assay [3], in [5], in [6] and in assay [15] was inactive. The compound was called inactive in [13] and in assay [16]. In addition, the AC50 in assay [4] is 25.2 µM (active); in assay [14], 7.71 µM (active).
Consider `CCCCC(CC)COP(=O)(O)OCC(CC)CCCC` (stereo not given), for which the compound was classed as inactive in assay [1], in assay [2], in [7], in [8], in assay [9] and in assay [10]. Moreover, the AC50 is 26.6 µM (active) in assay [4], 36 µM (active) in assay [12], 7.51 µM (active) in assay [13] and 15.4 µM (active) in assay [14].
For the compound `O=C(CC(=O)C(F)(F)C(F)(F)F)C(F)(F)F`, the outcome in assay [2], in [3], in [5], in [6], in assay [7] and in assay [8] was inactive. In addition, the result in assay [17], in assay [9], in [18], in [15], in assay [10] and in assay [12] was inactive. The compound was classed as inactive in [14] and in assay [16]. In addition, the AC50 in assay [3] was 150 µM (active); in [4], 94.6 µM (active) and 109 µM (active); in assay [6], 112 µM (active); in assay [13], 76.1 µM (active) and 61.2 µM (active).
Turning to `[Co]`, the result in [19], in [2], in assay [3], in [4], in assay [5] and in assay [6] was inactive. Further, the outcome in assay [20], in [13] and in assay [16] was inactive. The AC50 in assay [14] was 22.1 µM (active).
For `Cc1cccc(N(C)C)c1`, the outcome in [2], in assay [3], in assay [4], in assay [5], in [6] and in [18] was inactive. Further, the outcome in [13], in assay [14] and in assay [16] was inactive.
For the compound `O=C(O)C(F)(F)C(F)(F)C(F)(F)C(F)(F)F`, the compound was called inactive in assay [19], in assay [2], in assay [3], in assay [4], in assay [5] and in assay [7]. In addition, the result in assay [8], in assay [17], in assay [9], in assay [18], in assay [10] and in assay [12] was inactive. For the same compound, the call in [13], in [14] and in assay [16] was inactive.
In the case of `CCN(CC)c1ccc2c(C)cc(=O)oc2c1`, the compound was called inactive in assay [2], in assay [3], in [5], in [6], in [8] and in [17]. The outcome in assay [9], in [15] and in assay [10] was inactive. The AC50 was 59.3 µM (active) in [4]; 20 µM (active) in [7]; 30.6 µM (active) in assay [12]; 27.2 µM (active) in [13]; 3.63 µM (active) in assay [14].
In the case of `OCC(F)(F)C(F)(F)C(F)(F)C(F)(F)C(F)(F)C(F)(F)F`, the outcome in assay [19], in assay [2], in [3], in assay [5], in assay [7] and in [8] was inactive. Also, the outcome in assay [17], in [9], in [18], in assay [10], in assay [20] and in assay [14] was inactive. Further, the AC50 was 225 µM (active) in assay [4]; 46.4 µM (active) in assay [10]; 52.3 µM (active) and 30 µM (active) in [12].
